Results: PubChem BioAssay (NCI)
This is part of a sample that, as a whole, favours compounds with a hit. Of some 79,000 tested, about 15% had one in any assay. Calls of active or inactive are those of the source. Cut-off read from the data, not from the text of the source: active = growth inhibition above about 70%; inactive = the rest.

Assays:
[1] = NCI Yeast Anticancer Drug Screen. Data for the rad50 strain (AID 155);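 note: 0% = growth of vehicle-only cultures of the same strain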; conditions: S. cerevisiae rad50 strain growth inhibition; at 50.0 µM; stronger effect = higher value
In short: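 Readout: growth inhibition relative to vehicle-treated cultures. Compound exposure was carried out in a genetically defined yeast strain deficient in DNA damage repair.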

[2] = NCI Yeast Anticancer Drug Screen. Data for the mec2-1 strain (AID 157); conditions: S. cerevisiae mec2-1 strain, at 50.0 µM, stronger effect = higher value
In short: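 Vehicle-treated cultures served as reference for growth inhibition of compound-exposed mec2-1 yeast.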

[3] = NCI Yeast Anticancer Drug Screen. Data for the sgs1 mgt1 strain (AID 161);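 note: 0% = growth of cultures given vehicle only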; conditions: S. cerevisiae sgs1 mgt1 strain, at 50.0 µM, stronger effect = higher value
In short: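 Mutant yeast exposed to compound; growth scored against vehicle-only wells.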

[4] = NCI Yeast Anticancer Drug Screen. Data for the cln2 rad14 strain (AID 165);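 note: 0% = growth equal to vehicle treated cultures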; conditions: S. cerevisiae cln2 rad14 strain, at 50.0 µM, stronger effect = higher value
In short: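 Each compound was tested on cln2 rad14 yeast. Inhibition of growth was calculated against vehicle-exposed controls.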

[5] = NCI Yeast Anticancer Drug Screen. Data for the bub3 strain (AID 167); conditions: S. cerevisiae bub3 mutant strain, at 50.0 µM, stronger effect = higher value
In short: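 Readout: yeast growth inhibition, expressed relative to vehicle-only wells. The test organism is a mutant strain from a panel with lesions in DNA repair or checkpoint genes.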

[6] = NCI Yeast Anticancer Drug Screen. Data for the mlh1 rad18 strain (AID 175); conditions: S. cerevisiae mlh1 rad18 strain growth inhibition; at 50.0 µM; stronger effect = higher value
In short: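 Vehicle-treated cultures served as the reference for growth inhibition in a yeast strain carrying DNA damage repair alterations exposed to each compound.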

Measured: growth inhibition

CC1CNC(=S)O1 (stereo unspecified)
inactive: [1] -18.2% | [2] -15.5% | [3] 5.05% | [4] -7.05% | [5] -32.1% | [6] -16.7%

O=C1C=CC(n2cc(F)c(=O)[nH]c2=O)O1 (stereo unspecified)
inactive: [1] 27.1% | [2] 44.2% | [3] 44.9% | [4] 12.9% | [5] 9.3% | [6] -43.9%

O=C(Nc1ccccc1)OCC(CN1CCCCC1)OC(=O)Nc1ccccc1 (stereo unspecified)
inactive: [1] -35.7% | [2] -38% | [3] -13.8% | [4] 5.55% | [5] -23.8% | [6] -37.1%

CCN(CC)CCOC(=O)c1noc2cc([N+](=O)[O-])ccc12
inactive: [1] 0.7% | [2] 12.9% | [3] -1.25% | [4] -23.7% | [5] 5% | [6] 9.85%

Cc1ccc(S(=O)c2ccccc2C(O)(C(F)(F)F)C(F)(F)F)cc1 (stereo unspecified)
inactive: [4] 59.6% | [5] 52.1%
active: [1] 76.2% | [2] 75.8% | [3] 74.6% | [6] 75.7%

Cc1ccc(S(=O)(=O)N/N=C(\C(=N/OCc2ccccc2)c2ccccc2)c2ccccc2)cc1
inactive: [1] 43.4% | [2] -3.75% | [3] 27.6% | [4] 14.8% | [5] 10.8% | [6] 9.65%

O=C1NCCCCC1CC/C=C/c1ccccc1 (stereo unspecified)
inactive: [1] -13.7% | [2] -23.2% | [3] -3.7% | [4] -9.6% | [5] 32.5% | [6] -5.85%

CN(C)CCNC(=O)c1ccc(C(=O)NCCN(C)C)c2c(C(=O)NCCN(C)C)ccc(C(=O)NCCN(C)C)c12
inactive: [1] 19.1% | [2] 41.3% | [3] 37.2% | [4] 54.7% | [5] 4.5% | [6] 8.5%

CC1CCC(=O)N1c1ccc(N)cc1 (stereo unspecified)
inactive: [1] -19% | [2] -15.5% | [3] -15.2% | [4] 11.2% | [5] -23.3% | [6] 10.1%

CC(=O)Oc1ccc(C2(c3ccc(OC(C)=O)cc3)C(=O)Nc3ccccc32)cc1
inactive: [1] -11.2% | [2] -16.3% | [3] -5.85% | [4] -0.65% | [5] 20.8% | [6] -4.65%

CC(C)(C)NC(=O)Nc1nccs1
inactive: [1] 7.8% | [2] -7.9% | [3] -6.2% | [4] -86.5% | [5] -3.9% | [6] 9.85%

CC(C)(C)C(=O)Nc1c(Cl)c(C2CC2)nn1-c1ccccc1
inactive: [1] 7.55% | [2] -0.55% | [3] 24.7% | [4] 11.3% | [5] 22.4% | [6] 19.4%

O=C(Nc1ccc2ncccc2c1)Nc1ccc2ncccc2c1
inactive: [1] 12.9% | [2] -12.8% | [3] 4.2% | [4] -4.85% | [5] -10.4% | [6] 21.4%

CCOC(=O)N1C(c2ccccc2)N(c2ccccc2)C(c2ccccc2)N1C(=O)OCC (stereo unspecified)
inactive: [1] 4.7% | [2] 4.65% | [3] 22.9% | [4] 3.3% | [5] -15.6% | [6] 14.8%

Cc1cccc(/C=C/c2csnn2)n1
inactive: [1] -25.1% | [2] -6.75% | [3] -8.4% | [4] 14.6% | [5] -6.05% | [6] -15.2%

c1ccc2c3c(ccc2c1)Oc1ccc2ccccc2c1C3
inactive: [1] -8.55% | [2] -1.45% | [3] -7.2% | [4] -47.4% | [5] -7.35% | [6] 1%

CCCSc1cc(Cl)c(C)cc1S(=O)(=O)n1cc[nH]c1=O
inactive: [1] 11.9% | [2] 7.3% | [3] 9.15% | [4] 5.75% | [5] 13.3% | [6] 35.7%

CSc1sc2ccc(S(=O)(=O)O)cc2[n+]1C
inactive: [1] 24.1% | [2] -6.7% | [3] 15.7% | [4] -4.4% | [5] -1.85% | [6] 9.8%

Cc1cc(Cl)c2c(c1)C(=O)C(C)C2.[Cu+2] (stereo unspecified)
inactive: [1] -13.1% | [2] -10.2% | [3] -18.8% | [4] -26.4% | [5] -6.65% | [6] -6.2%

Cc1ccc2snc(C(=O)O)c2c1[N+](=O)[O-]
inactive: [1] 16.7% | [2] 0.65% | [3] 4.1% | [4] -1.65% | [5] -13.6% | [6] 8.6%

CCCCN=C=C(c1ccccc1)c1ccccc1
inactive: [1] 22% | [2] 12.5% | [3] -0.85% | [4] -35.8% | [5] -7.75% | [6] -15.1%

COC(=O)C1CCC(C)(C(=O)OC)C1(C)C (stereo unspecified)
inactive: [1] 0% | [2] -15.2% | [3] -11.9% | [4] -1.3% | [5] -12.4% | [6] -3.75%

C1OCC(C2OCOC2C2OCOC2C2COCO2)O1 (stereo unspecified)
inactive: [1] 7.8% | [2] 20.9% | [3] -5.25% | [4] -8.65% | [5] 34.9% | [6] 9.5%

Cc1cccc(-n2c(C)nc3[nH]cc(C)c3c2=N)c1
inactive: [1] 0.15% | [2] 0.65% | [3] 2.05% | [4] -21.9% | [5] 0.55% | [6] 11.1%

Cc1ccc2c(c1)C=C/C(=C/c1cc[n+](C)c3ccccc13)N2C
inactive: [1] -7.95% | [2] -22.2% | [3] 13.3% | [4] -1.05% | [5] -5.8% | [6] 1.55%

Cc1cn(C2CC3[O][Sn]([c]4ccccc4)([c]4ccccc4)[O]CC3O2)c(=O)[nH]c1=O (stereo unspecified)
inactive: [1] 8.65% | [2] 35.8% | [3] 16.6% | [4] 7.6% | [5] 13.2% | [6] 47%

CCC(CC)C(=O)OCCc1ccccc1
inactive: [1] 5% | [2] 3.05% | [3] -2.35% | [4] -6.3% | [5] 9.9% | [6] 0.75%

O=C1CC(NC(=O)C(F)(F)F)c2c1csc2Br (stereo unspecified)
inactive: [1] -20.6% | [2] -2.55% | [3] -9.1% | [4] -12.6% | [5] -11% | [6] 20.2%

COc1ccccc1N/N=c1\c2nc3ccccc3nc1n(-c1ccccc1C)c(=S)n2-c1ccccn1
inactive: [1] 3.4% | [2] 5.1% | [3] 16.3% | [4] -0.75% | [5] 0.9% | [6] 8.85%

C=CCNC(=S)Nc1ccccc1OCC
inactive: [1] 5.2% | [2] -3.8% | [3] -5.05% | [4] -68.5% | [5] -9.6% | [6] 0.2%

Cc1c(/C=C\C(=O)c2ccccc2)c2ccccc2n1C
inactive: [1] 12.7% | [2] -18.6% | [3] 2.2% | [4] -21.6% | [5] -15.2% | [6] 1.15%

CN(C)C(=N)N=C(N)N
inactive: [1] -23.2% | [2] -30.1% | [3] -27.6% | [4] -1.8% | [5] -42.9% | [6] -21.1%

CC(=O)Oc1ccc(OC(C)=O)c2c(OC(C)=O)ccc(OC(C)=O)c12
inactive: [1] 0.45% | [2] 2.15% | [3] 1.55% | [4] -10.3% | [5] 53.8% | [6] -6.8%

Clc1cc(Cl)nc(Nc2ccc3c(c2)CCC3)n1
inactive: [1] 23.9% | [2] 10.2% | [3] -1.15% | [4] -4.2% | [5] 3.9% | [6] 39.5%

CCCCNCCS
inactive: [1] 14.1% | [2] -14.6% | [3] 2.7% | [4] 6.9% | [5] -8.55% | [6] 8.5%

CCOCCC(=O)O
inactive: [1] 26.1% | [2] 6.3% | [3] -7% | [4] -5.3% | [5] 18.1% | [6] 6.15%

Cc1cccc(C(C#N)C(=O)CCCC(=O)Nc2ccccc2[N+](=O)[O-])c1 (stereo unspecified)
inactive: [1] -44.1% | [2] 9.4% | [3] 5.15% | [4] -36.6% | [5] 6.9% | [6] 11%

Clc1nc(N2CCOCC2)nc(N2CCOCC2)n1
inactive: [1] -9.5% | [2] -21.1% | [3] -3.2% | [4] -32.1% | [5] 7.7% | [6] -5.65%

CCCCN1C[C@H](OC(=O)CCC)[C@@H](OC(=O)CCC)[C@H](OC(=O)CCC)[C@H]1COC(=O)CCC
inactive: [1] -18.4% | [2] -15.7% | [3] -11% | [4] -5.3% | [5] -23.9% | [6] -15.7%

CCOC(=O)CCC(NC(=O)c1ccc(Nc2nc3ccccc3nc2-c2cccs2)cc1)C(=O)OCC (stereo unspecified)
inactive: [1] 7.1% | [2] 4.3% | [3] 20.1% | [4] 14.8% | [5] 9.2% | [6] -34.7%

Cc1nn(C(=O)c2ccccc2O)c2c1C(c1ccc(O)cc1)SC(N)=N2 (stereo unspecified)
inactive: [1] 16.1% | [2] 1.95% | [3] 29.4% | [4] 1.65% | [5] 43.6% | [6] 6.65%
